Measured values as given in the supplement of paper PMC11732987, “Enantioselective OTUD7B fragment discovery through chemoproteomics screening and high-throughput optimisation” (Communications Chemistry, 2025).

Key:
Assay in all cases: log2 ratio of Biotin-Ahx-Ub-VS probe labelling (fragment/DMSO); higher = less target engagement (more negative = stronger competition), active = hit call of the paper (q ≤ 0.05, log2 ratio ≤ -1)
Conditions in all cases: compound concentration: 200 uM; treatment time: 3 h
OTUD6B = biological target: T1, OTUD6B (UniProt Q8N6M0)
T1 sequence (whole entry): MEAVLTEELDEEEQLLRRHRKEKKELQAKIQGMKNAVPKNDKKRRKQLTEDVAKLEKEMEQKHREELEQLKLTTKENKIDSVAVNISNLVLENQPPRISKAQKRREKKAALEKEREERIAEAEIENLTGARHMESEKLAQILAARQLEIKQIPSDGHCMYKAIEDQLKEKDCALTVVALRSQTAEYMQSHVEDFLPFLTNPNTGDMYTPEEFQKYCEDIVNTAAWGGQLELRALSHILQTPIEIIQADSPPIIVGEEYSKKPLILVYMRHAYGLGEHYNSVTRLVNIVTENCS
How it was run: (§1)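 Using Biotin-Ahx-Ub-VS at 0.5 µM final for 1 h, DUBs were labelled in HEK293T lysate (495 µg per sample) that had first been treated in triplicate with fragment at 200 µM or vehicle for 3 h. NeutrAvidin enrichment, LysC and trypsin digestion and diaPASEF LC-MS/MS followed. Spectronaut label-free quantities were global-median-normalised. Values are average log2 fragment/vehicle ratios by unpaired t-test, using proteins with ≥2 unique peptides.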

OTUD7B = biological target: T2, OTUD7B (UniProt Q6GQQ9)
T2 sequence (whole entry): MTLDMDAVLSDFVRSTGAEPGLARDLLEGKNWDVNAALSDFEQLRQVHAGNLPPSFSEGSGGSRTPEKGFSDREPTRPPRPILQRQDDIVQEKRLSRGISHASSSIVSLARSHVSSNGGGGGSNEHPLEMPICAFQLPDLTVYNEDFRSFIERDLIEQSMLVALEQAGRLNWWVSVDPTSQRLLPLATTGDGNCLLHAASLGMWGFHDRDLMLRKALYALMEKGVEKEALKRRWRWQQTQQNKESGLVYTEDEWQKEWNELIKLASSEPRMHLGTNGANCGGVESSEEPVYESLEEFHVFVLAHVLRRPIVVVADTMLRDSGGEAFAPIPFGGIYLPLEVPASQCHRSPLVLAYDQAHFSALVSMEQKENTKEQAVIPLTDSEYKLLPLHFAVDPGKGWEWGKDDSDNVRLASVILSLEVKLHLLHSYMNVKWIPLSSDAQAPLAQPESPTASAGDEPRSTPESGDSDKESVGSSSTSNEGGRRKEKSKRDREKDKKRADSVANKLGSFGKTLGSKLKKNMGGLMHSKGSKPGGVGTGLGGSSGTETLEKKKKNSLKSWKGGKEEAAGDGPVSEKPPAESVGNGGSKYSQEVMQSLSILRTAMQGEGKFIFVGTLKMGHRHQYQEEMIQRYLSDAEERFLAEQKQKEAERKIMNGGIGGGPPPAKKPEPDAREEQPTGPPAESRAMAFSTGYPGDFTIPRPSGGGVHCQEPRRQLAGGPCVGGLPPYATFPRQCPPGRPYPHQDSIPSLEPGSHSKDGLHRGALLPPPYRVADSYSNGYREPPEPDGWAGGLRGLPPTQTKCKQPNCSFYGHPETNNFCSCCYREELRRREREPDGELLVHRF
How it was run: as §1

PRPF8 = PRPF8 (UniProt Q6P2Q9)
How it was run: as §1

PSMD7 = biological target: T3, PSMD7 (UniProt P51665)
T3 sequence (whole entry): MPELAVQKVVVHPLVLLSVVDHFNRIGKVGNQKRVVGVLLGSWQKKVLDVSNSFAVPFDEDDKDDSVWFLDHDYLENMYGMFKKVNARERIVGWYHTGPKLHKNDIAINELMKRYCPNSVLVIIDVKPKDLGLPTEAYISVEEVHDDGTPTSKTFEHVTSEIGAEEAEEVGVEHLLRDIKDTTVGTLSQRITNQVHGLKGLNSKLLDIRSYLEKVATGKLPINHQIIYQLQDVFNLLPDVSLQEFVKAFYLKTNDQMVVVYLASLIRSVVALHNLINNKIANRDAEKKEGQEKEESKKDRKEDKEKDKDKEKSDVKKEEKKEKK
How it was run: as §1

UCHL1 = UCHL1 (UniProt P09936)
How it was run: as §1

UCHL3 = biological target: T4, UCHL3 (UniProt P15374)
T4 sequence (whole entry): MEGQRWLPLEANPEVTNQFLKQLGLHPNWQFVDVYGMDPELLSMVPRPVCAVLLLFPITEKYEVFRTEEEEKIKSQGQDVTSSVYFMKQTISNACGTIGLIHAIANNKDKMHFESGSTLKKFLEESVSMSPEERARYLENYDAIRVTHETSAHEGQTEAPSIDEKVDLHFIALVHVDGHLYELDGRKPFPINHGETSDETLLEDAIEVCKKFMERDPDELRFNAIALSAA
How it was run: as §1

UCHL5 = biological target: T5, UCHL5 (UniProt Q9Y5K5)
T5 sequence (whole entry): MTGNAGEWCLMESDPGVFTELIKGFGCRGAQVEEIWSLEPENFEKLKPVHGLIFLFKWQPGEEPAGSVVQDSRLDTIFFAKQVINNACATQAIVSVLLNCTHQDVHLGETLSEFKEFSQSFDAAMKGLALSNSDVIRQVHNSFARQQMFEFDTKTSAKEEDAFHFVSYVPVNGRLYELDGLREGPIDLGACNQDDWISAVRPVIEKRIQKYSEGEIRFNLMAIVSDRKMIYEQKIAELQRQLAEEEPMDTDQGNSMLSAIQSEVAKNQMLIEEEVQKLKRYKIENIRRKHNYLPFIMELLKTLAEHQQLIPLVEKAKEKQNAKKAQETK
How it was run: as §1

USP10 = USP10 (UniProt Q14694)
How it was run: as §1

USP15 = biological target: T6, USP15 (UniProt Q9Y4E8)
T6 sequence (whole entry): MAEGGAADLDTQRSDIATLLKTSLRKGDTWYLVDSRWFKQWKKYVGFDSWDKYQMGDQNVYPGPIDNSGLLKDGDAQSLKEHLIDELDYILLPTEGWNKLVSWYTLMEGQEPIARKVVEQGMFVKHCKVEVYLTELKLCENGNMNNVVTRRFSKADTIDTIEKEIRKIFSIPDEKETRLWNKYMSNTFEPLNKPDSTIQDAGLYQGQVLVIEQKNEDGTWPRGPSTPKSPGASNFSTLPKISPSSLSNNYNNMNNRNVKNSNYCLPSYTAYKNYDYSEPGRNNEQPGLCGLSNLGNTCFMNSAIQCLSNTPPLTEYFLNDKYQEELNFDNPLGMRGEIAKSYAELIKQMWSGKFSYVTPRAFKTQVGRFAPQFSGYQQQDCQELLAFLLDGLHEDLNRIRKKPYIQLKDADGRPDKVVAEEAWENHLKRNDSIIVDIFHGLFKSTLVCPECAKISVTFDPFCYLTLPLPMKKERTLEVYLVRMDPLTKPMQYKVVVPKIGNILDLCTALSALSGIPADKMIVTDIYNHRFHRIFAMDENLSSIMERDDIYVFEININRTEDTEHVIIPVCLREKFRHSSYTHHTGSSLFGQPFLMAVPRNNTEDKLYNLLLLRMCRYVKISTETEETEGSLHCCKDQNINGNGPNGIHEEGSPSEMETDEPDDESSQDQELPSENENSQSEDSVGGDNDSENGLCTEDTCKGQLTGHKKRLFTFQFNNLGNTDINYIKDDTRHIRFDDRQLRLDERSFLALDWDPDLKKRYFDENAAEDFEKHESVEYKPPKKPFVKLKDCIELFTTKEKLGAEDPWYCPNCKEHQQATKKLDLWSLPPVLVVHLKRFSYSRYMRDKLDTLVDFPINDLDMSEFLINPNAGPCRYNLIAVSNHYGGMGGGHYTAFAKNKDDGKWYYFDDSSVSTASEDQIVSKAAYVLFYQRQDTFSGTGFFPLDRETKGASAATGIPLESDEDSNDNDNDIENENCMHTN
How it was run: as §1

USP16 = USP16 (UniProt Q9Y5T5)
How it was run: as §1

Measured: log2 ratio of Biotin-Ahx-Ub-VS probe labelling

UCHL1, sequence (P09936 whole entry, looked up): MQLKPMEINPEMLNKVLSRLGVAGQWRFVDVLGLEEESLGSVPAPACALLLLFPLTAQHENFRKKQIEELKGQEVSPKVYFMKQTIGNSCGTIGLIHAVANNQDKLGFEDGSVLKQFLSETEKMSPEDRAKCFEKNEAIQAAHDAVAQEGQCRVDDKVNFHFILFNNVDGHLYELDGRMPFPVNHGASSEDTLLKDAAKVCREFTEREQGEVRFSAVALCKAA
USP16, sequence (Q9Y5T5 whole entry, looked up): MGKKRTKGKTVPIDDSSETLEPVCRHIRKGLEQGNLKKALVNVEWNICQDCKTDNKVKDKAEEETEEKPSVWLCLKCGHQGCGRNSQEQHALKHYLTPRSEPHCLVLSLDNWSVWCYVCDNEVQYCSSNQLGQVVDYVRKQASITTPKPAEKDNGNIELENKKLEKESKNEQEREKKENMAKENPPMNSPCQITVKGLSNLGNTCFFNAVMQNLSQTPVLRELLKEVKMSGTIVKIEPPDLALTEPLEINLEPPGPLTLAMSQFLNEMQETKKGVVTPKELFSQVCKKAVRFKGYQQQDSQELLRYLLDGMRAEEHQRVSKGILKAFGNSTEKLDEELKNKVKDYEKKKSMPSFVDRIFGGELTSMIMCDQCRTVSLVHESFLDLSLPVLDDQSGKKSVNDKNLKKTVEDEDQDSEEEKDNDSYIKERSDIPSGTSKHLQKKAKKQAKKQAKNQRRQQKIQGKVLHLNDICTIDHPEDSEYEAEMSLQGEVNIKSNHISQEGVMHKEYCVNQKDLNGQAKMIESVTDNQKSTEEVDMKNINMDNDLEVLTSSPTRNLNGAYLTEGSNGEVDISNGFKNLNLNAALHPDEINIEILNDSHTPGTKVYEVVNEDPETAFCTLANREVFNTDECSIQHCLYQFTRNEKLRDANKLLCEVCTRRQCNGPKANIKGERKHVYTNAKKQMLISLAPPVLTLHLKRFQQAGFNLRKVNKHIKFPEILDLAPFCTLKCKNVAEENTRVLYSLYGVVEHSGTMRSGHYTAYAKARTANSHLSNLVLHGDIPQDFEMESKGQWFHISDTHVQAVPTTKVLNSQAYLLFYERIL
USP10, sequence (Q14694 whole entry): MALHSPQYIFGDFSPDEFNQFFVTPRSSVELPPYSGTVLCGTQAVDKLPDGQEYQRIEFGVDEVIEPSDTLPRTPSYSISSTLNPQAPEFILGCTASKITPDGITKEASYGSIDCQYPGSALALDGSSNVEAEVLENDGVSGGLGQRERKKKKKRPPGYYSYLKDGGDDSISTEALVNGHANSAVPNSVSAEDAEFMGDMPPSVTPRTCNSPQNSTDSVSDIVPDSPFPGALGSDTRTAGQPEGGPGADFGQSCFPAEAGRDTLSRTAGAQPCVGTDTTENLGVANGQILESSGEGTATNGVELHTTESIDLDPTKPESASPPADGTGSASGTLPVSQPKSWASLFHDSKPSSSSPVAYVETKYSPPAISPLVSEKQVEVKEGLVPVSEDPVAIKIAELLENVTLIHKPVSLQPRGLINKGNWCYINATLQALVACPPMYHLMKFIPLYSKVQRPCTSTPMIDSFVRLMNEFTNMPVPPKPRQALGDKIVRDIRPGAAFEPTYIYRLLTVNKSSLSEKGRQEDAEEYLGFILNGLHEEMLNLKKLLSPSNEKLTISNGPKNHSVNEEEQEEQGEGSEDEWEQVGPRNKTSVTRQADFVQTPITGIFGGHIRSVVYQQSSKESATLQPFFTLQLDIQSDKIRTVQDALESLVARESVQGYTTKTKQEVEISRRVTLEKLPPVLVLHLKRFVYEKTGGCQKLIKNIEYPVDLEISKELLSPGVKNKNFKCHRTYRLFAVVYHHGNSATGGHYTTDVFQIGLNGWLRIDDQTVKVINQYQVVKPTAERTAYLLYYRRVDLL

Cc1cc(C2CCCN2C(=O)CCl)nn1C.Cl (stereo not given)
inactive: OTUD6B -0.252 | OTUD7B -0.142 | PRPF8 0.0171 | PSMD7 -0.218 | UCHL3 0.3 | UCHL5 -0.218 | USP10 -0.132 | USP15 -0.246 | USP16 -0.631
active: UCHL1 -1.54
